The structures appear in SMILES notation. About 83,000 compounds went through this panel and 20% of them were active in at least one assay; those are over-represented in the sample as a whole.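 How to read the values: 0–100, growth inhibition (40 = 60% inhibited); 0, no net growth; -100 to 0, cell death (-40 = 40% of starting cells died; -100 = all dead).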 Values without a mark were called inactive. Activity calls are given as the source filed them. How the source made its calls: active means growth percent below 10; inactive means the rest.

This test concerns MDA-MB-468 breast. Briefly: NCI-60 one-dose screen, 48 h (100 = growth as untreated, 0 = no growth, -100 = all killed). Conditions: 10 µM unless noted.
As for `Cc1ccc(S(=O)(=O)NCCCNc2cc(-c3cn(C(C)(C)C)nc3-c3cccc(O)c3)ccn2)cc1`, the growth was 35.5%.
On to `COc1ccc(/C(C)=N/NS(=O)(=O)c2ccc(C)cc2)cc1OC`, for which the growth was 104%.
Regarding `O=C(NNC(=O)c1ccc(NC(=O)c2ccccn2)cc1)Nc1ccc2ccccc2c1`, the growth is 119%.
For `O=C(Nc1ccc(-n2ccc3c(NC(=O)c4ccccc4)ncnc32)cc1)Nc1ccc(Cl)c(C(F)(F)F)c1`, the growth was -56.3% (active).
Next, `N#Cc1c(-c2ccc(F)cc2)nc(N/N=C/c2c[nH]c3ccccc23)nc1N1CCOCC1`: 25.2%; `CCCCCCCCCCCCNC(=S)N/N=C/c1ccc(Cl)c(Cl)c1`: 104%; `CCC(C)[C@H](NC(=O)NC(=O)NC(=O)CI)C(=O)OC` (stereo partly drawn): 86.4%.
As to `CC(=O)Nc1c(Cl)cc2c(c1Cl)Cc1cc([N+](=O)[O-])ccc1-2`, the growth is -27.8% (active).
`O=C(c1ccc(Cl)cc1)N1CCCCC1`: the growth is 101%.
On to `CC(=O)Nc1ccc(S(=O)(=O)NC(CCC(=O)Nc2ccc(Cl)cc2)C(=O)O)cc1` (stereo not drawn), for which the growth is 98.8%.
Next, `Cc1ccccc1N1C(c2ccccc2)=NNC12C=CC(=O)c1c(O)cccc12` (stereo not drawn): 88%.
For `Nc1ccn(C2OC(F)(CO)C(O)C2F)c(=O)n1` (stereo not drawn), the growth is 76.2%.
Then `COc1cc(N2CCC(N3CCN(C)CC3)CC2)ccc1Nc1ncnc(Nc2ccccc2S(=O)(=O)C(C)C)n1`, with 110%.
Regarding `CCCCOc1nc2c(C)cccc2cc1-c1cc(-c2ccc(Cl)cc2)nc(-c2ccc(Cl)cc2)c1`, the growth was 102%.
Consider `C#CCOc1ccc(C2=NN(CCCC)C3N=C(Cl)c4ncn(CCCC)c4N23)cc1OCC#C` (stereo not drawn), for which the growth is 80.4%.
For `Cn1cc(-c2nc3c(F)cc4[nH]ncc4c3c3c2CCCC3)c(C(F)(F)F)n1`, the growth was 33%.
Take `Cc1cc2ncc(-c3cc4ccccc4c(N4CCN(C)CC4)n3)nc2cc1C`: the growth is -76.6% (active).
Then `Cc1cc2cc3ccc(N(C)C)cc3nc2cc1N`, with -56.8% (active); and `COc1ccccc1NC(=O)Cn1cc(CN2CCN(c3ccnc4cc(Cl)ccc34)CC2)nn1`, with 80.8%; and `Cc1nn(-c2ccccc2)c2ncnc(N/N=C/c3ccccc3)c12`, with 84.3%.
On to `COc1ccc(/C=C2\CN(Cc3cn(CCCNc4ccnc5cc(Cl)ccc45)nn3)C/C(=C\c3ccc(OC)c(OC)c3)C2=O)cc1OC`, for which the growth was -11.1% (active).
Turning to `CN1C(=O)C2(SCC(C(=O)NCC(=O)OC(C)(C)C)N2C(=O)C2CCCCC2)c2ccccc21` (stereo not drawn), the growth was 104%.
Then `CCC(C)C(N)C(=O)NNc1n[nH]c(=S)n1N` (stereo not drawn), with 104%.
In the case of `CC(/C=N/NC(N)=S)Cc1ccc(C(C)C)cc1` (stereo not drawn), the growth is 42.1%.
Next, `COc1ccc(/C=N/OCC(O)CN2CCC(O)CC2)cc1OC1CCCC1` (stereo not drawn): 117%.
As for `O=C(Nc1ccsc1C(=O)NC1CCCCC1)c1ccc(F)cc1`, the growth is 101%.
Take `C#CCOc1ccc(C(Nc2ccc(OC)cc2)c2nnnn2C2CCCCC2)cc1` (stereo not drawn): the growth was 101%.
In the case of `Cn1c2ccc(Br)cc2c2c3c(c4c5cc(F)ccc5oc4c21)C(=O)N(O)C3=O`, the growth is 108%.

The values above are taken from PubChem BioAssay (NCI).
